Source: PubChem BioAssay
CYP2C9 act = increases human cytochrome P450 2C9 activity | P11712 | recombinant CYP2C9, luciferin-H conversion, luminescence; hits give high values; factor 1 = untreated enzyme, 0 = blocked | activation factor at 5 µM | actives 1.4% (n = 96,000);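 active means activation factor of 2 or more for CYP2C9 at a 5 µM dose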
CYP2C19 activ = cytochrome P450 2C19 (human) activation | P33261 | recombinant CYP2C19, luciferin-H EGE luminescence; hits give high values; 0 = fully inhibited enzyme, 1 = untreated enzyme | activation factor at 5 µM | 96,000 tested, under 10 active | AID 1025;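 active means activation factor of at least 2 at 5 µM in the primary screen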
CYP2C19 inh = human CYP2C19 inhibition; CYP2C19 Supersomes, luciferin-H EGE luminescence, 30 min; AID 778; P33261; actives 21% (n = 96,000); inhibition, % at 5 µM;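 active means CYP2C19 inhibition above a set limit at 5 µM in the primary screen, cut at about 50% in these data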
CYP2C9 inh = blocks human cytochrome P450 2C9; actives 20% (n = 96,000); P11712; inhibition, % at 5 µM; CYP2C9 Supersomes, luciferin-H conversion, luminescence;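 active means blocking of liver enzyme CYP2C9 beyond about 50% at 5 µM, limit read from the data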
PLAP activator = activators of human placental alkaline phosphatase. P05187. purified PLAP enzyme, luminescent substrate read-out; hits give high values. activation fold at 20 µM. actives 1.2% (n = 96,000). AID 696; in the data active means activation fold above about 2
Target sequence (P05187 whole entry, looked up): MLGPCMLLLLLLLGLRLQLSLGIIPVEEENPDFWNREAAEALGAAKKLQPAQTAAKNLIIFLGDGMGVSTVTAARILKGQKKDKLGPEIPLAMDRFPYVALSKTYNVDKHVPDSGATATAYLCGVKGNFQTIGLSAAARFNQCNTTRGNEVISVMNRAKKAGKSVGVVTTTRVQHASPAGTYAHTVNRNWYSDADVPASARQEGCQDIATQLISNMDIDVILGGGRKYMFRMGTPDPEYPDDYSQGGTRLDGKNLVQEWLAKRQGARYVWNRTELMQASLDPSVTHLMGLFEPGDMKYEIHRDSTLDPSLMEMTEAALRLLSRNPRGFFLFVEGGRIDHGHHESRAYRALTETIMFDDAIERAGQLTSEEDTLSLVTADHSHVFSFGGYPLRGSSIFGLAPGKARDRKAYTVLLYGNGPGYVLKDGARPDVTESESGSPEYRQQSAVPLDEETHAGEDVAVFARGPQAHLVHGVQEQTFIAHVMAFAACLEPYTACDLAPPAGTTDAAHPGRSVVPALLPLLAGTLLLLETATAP
Hits are given with their value; . = inactive. Most compounds without a hit are left out; they make up all but 31% or so of the library.

SMILES	CYP2C9 act	CYP2C19 activ	CYP2C19 inh	CYP2C9 inh	PLAP activator
O=C1CCCc2nn(-c3ccccc3)c(-c3ccncc3)c21	.	.	.	.	.
O=C(Cn1nnc(-c2ccccc2)n1)NCc1ccco1	.	.	61	.	.
O=C(CSc1nc2ccccc2o1)Nc1nc2ccc(Br)cc2s1	.	.	94	81	.
O=C(OCc1nnc(-c2ccccc2)o1)c1cn(-c2ccccc2)nc1-c1ccccc1	.	.	55	91	.
Cc1cccc(NC(=O)C(C)Oc2ccccc2C)n1 (stereo unspecified)	.	.	85	61	.
O=C(N1CCOCC1)C1(c2ccccc2)CCCCC1	.	.	69	.	.
Cc1ccccc1C(=O)Nc1ccc2c(c1)OCO2	.	.	84.0	.	.
CC1(C)NC(=O)N(CCCCOc2ccc3c(c2)CCC3)C1=O	.	.	78	.	.
CCOC(=O)/C(C#N)=C1/C=CNC(=O)N1	.	.	.	.	.
O=C(CSCc1cccc(F)c1)N1CCN(c2ccccc2)CC1	.	.	52	58	.
N#CCSc1nccc(-c2cc(Cl)sc2Cl)n1	.	.	.	.	.
Cc1cc(NC(=O)CSc2nnc(Cc3ccccc3)o2)no1	.	.	.	.	.
O=C(CNS(=O)(=O)c1cccs1)Nc1ccc2c(c1)OCCO2	.	.	.	.	.
O=C(NCCN1CCN(c2ccccc2)CC1)c1ccc(NC(=O)C2CCCO2)cc1 (stereo unspecified)	.	.	52.0	.	.
O=C(Nc1ccccc1-c1nnc(SCc2ccccc2)o1)c1ccccc1	.	.	.	79	.
Cc1cccc(-n2nc([N+](=O)[O-])c(=NCc3cccnc3)n2O)c1	.	.	60	.	.
O=C(C1CCCCN1S(=O)(=O)c1ccccc1)N1CCN(C(c2ccccc2)c2ccccc2)CC1 (stereo unspecified)	.	.	.	.	.
Cc1onc(-c2ccccc2Cl)c1C(=O)NCC(=O)O	.	.	.	.	.
Cc1ccc(C(=O)Nc2cc(C(F)(F)F)ccc2N2CCCCC2)cc1[N+](=O)[O-]	.	.	.	.	.
O=C(CSc1c(Cl)cccc1Cl)N1CCC(c2nc3ccccc3s2)CC1	.	.	.	.	.
CN(CC(=O)N1CCCC1)S(=O)(=O)c1cc(Cl)ccc1Cl	2.4	.	.	.	.
CCOC(=O)c1cc(-c2nnc(-c3ccc(Cl)cc3)o2)c(C)nc1C	.	.	.	.	.
CCOc1cccc(-c2nnc3sc(-c4cccs4)nn23)c1	.	.	60	58	.
Oc1c(C(c2cccs2)N2CCC3(CC2)OCCO3)sc2ncnn12 (stereo unspecified)	.	.	87	58	.
COCC(C)NCc1cccc(OC)c1OC (stereo unspecified)	.	.	.	.	.
SMILES	CYP2C9 act	CYP2C19 activ	CYP2C19 inh	CYP2C9 inh	PLAP activator
NNC(=O)Cn1c(SCc2ccccc2)nc2ccccc21	.	.	96	.	.
CCc1nnc(NC(=O)CCC(=O)N2CCN(c3ccccn3)CC2)s1	.	.	.	.	.
COCCCNC(=O)c1ccc(NS(C)(=O)=O)cc1	.	.	.	.	.
O=C1c2ccccc2C(=O)C1c1nccc2ccccc12	.	.	.	58	.
COc1ccc2[nH]c(C)c(CCN(Cc3cccs3)C(=S)Nc3cccc(F)c3)c2c1	.	.	78.2	98.0	.
C=CCn1c(SCC(=O)Nc2sc(C)c(C)c2C(=O)OCC)nnc1-c1sc(N)nc1C	.	.	60	62	.
CCCCC(=O)Nc1ccc(C(=O)Nc2ccc3c(c2)OCO3)cc1	.	.	.	.	.
CC(C)(C)NCC1(CO)SC(N)=NC1=O (stereo unspecified)	.	.	.	.	.
Cc1nnc(SCC2CCCO2)n1-c1ccccc1 (stereo unspecified)	.	.	.	.	.
CCC(=O)NC(=S)Nc1cccc(NC(=O)c2ccc(Cl)cc2Cl)c1	.	.	.	.	.
c1ccc(-c2noc(-c3ccncc3)n2)nc1	.	.	67.6	.	.
